In PMC7862700, “An all-to-all approach to the identification of sequence-specific readers for epigenetic DNA modifications on cytosine”:

What follows are sequences tested against T1, FLI1 (Homo sapiens, UniProt Q01543 1-452) (assay: DAPPL (digital affinity profiling via proximity ligation, sequencing); 10 mM Tris-HCl pH 7.5, 50 mM NaCl, 1 mM DTT, 4% glycerol, room temperature, 30 min; GST-TFs on glutathione beads, 16-mer random dsDNA library, 0.1% formaldehyde crosslink after washing; high values mean tight binding). Conditions: protein: recombinant; tags: N-terminal GST; dsDNA, one strand shown.
T1 sequence: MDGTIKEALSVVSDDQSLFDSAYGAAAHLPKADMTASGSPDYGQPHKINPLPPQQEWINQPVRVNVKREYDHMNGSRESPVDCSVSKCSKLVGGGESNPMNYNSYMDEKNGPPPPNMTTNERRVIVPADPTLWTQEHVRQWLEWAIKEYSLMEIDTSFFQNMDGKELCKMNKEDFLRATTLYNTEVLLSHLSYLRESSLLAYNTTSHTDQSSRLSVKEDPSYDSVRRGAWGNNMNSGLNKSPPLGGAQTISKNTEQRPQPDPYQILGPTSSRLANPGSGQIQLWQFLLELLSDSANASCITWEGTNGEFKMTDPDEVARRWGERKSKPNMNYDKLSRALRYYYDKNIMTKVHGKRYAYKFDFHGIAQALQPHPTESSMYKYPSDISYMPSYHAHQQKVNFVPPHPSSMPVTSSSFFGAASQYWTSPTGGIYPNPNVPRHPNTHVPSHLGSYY
Procedure, shortened: (§1)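 Binding signal is defined as a hexamer's read frequency for one factor over its frequency for the tag-only sample. To obtain reads, GST-fused human transcription factors were expressed in yeast, captured on glutathione beads, barcoded with DNA and pooled with that sample. Pools met 200 nmole of a 16-mer random double-stranded DNA library in Tris/NaCl/DTT/glycerol buffer for 30 min at room temperature before washing, 0.1% formaldehyde crosslinking, proximity ligation (BsaI/T4 ligase, 1 h, 37 °C), PCR and Illumina NextSeq500 sequencing.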
With ATGATC the binding signal was 1.2 fold enrichment (6-mer frequency, TF over GST control).
In the case of TGTTTG, the binding signal is reported as 1.52 fold enrichment (6-mer frequency, TF over GST control).
For CCTCTC, the binding signal was 1.51 fold enrichment (6-mer frequency, TF over GST control).
For GCAAAT, the binding signal was 1.05 fold enrichment (6-mer frequency, TF over GST control).
TAAGGT was tested, and the binding signal was 1.12 fold enrichment (6-mer frequency, TF over GST control).
CTACAA was tested, and the binding signal was 1.17 fold enrichment (6-mer frequency, TF over GST control).
For CTTCTA, the binding signal was 1.39 fold enrichment (6-mer frequency, TF over GST control).
For CTTTAA, the binding signal was 1.37 fold enrichment (6-mer frequency, TF over GST control).
TACGCC was tested, and the binding signal was 1.39 fold enrichment (6-mer frequency, TF over GST control).
AGTAAT was tested, and the binding signal was 1.02 fold enrichment (6-mer frequency, TF over GST control).
TGGTTC was tested, and the binding signal was 1.45 fold enrichment (6-mer frequency, TF over GST control).
GCTGTT was tested, and the binding signal was 1.04 fold enrichment (6-mer frequency, TF over GST control).
In the case of TTCTTG, the binding signal is reported as 1.42 fold enrichment (6-mer frequency, TF over GST control).
With CCAAAC the binding signal was 1.02 fold enrichment (6-mer frequency, TF over GST control).
In the case of ATTATC, the binding signal is reported as 1.35 fold enrichment (6-mer frequency, TF over GST control).
With ATGTCA the binding signal was 1.14 fold enrichment (6-mer frequency, TF over GST control).
With AATCCG the binding signal was 1.53 fold enrichment (6-mer frequency, TF over GST control).
For AATGAA, the binding signal was 1.11 fold enrichment (6-mer frequency, TF over GST control).
For CTCGAA, the binding signal was 1.23 fold enrichment (6-mer frequency, TF over GST control).
With TTCGAG the binding signal was 1.18 fold enrichment (6-mer frequency, TF over GST control).
In the case of ATGCAC, the binding signal is reported as 1.28 fold enrichment (6-mer frequency, TF over GST control).
In the case of TTGCGG, the binding signal is reported as 1.37 fold enrichment (6-mer frequency, TF over GST control).
GTTCAA was tested, and the binding signal was 1.07 fold enrichment (6-mer frequency, TF over GST control).
With TGTATT the binding signal was 1.38 fold enrichment (6-mer frequency, TF over GST control).
CGTATC was tested, and the binding signal was 1.2 fold enrichment (6-mer frequency, TF over GST control).
For CGACCG, the binding signal was 1.2 fold enrichment (6-mer frequency, TF over GST control).
ACCATC was tested, and the binding signal was 1.18 fold enrichment (6-mer frequency, TF over GST control).
In the case of AAATAG, the binding signal is reported as 1.18 fold enrichment (6-mer frequency, TF over GST control).
In the case of AAGTCA, the binding signal is reported as 1.18 fold enrichment (6-mer frequency, TF over GST control).
TAACTT was tested, and the binding signal was 1.41 fold enrichment (6-mer frequency, TF over GST control).
For TCTGTA, the binding signal was 1.23 fold enrichment (6-mer frequency, TF over GST control).
In the case of CCCTGC, the binding signal is reported as 1.11 fold enrichment (6-mer frequency, TF over GST control).
For CCGTCA, the binding signal was 1.24 fold enrichment (6-mer frequency, TF over GST control).
With GGTTCC the binding signal was 1.52 fold enrichment (6-mer frequency, TF over GST control).
In the case of TCCAAA, the binding signal is reported as 1.08 fold enrichment (6-mer frequency, TF over GST control).
TACACA was tested, and the binding signal was 1.21 fold enrichment (6-mer frequency, TF over GST control).
TAAATA was tested, and the binding signal was 1.23 fold enrichment (6-mer frequency, TF over GST control).
TATAAC was tested, and the binding signal was 1.22 fold enrichment (6-mer frequency, TF over GST control).
For TAGGCT, the binding signal was 1.22 fold enrichment (6-mer frequency, TF over GST control).
TGCCGA was tested, and the binding signal was 1.07 fold enrichment (6-mer frequency, TF over GST control).

The sequences below were run against T2, ELK1 (Homo sapiens, UniProt P19419 1-428) in the same assay as above. Conditions: protein: recombinant; tags: N-terminal GST; dsDNA, one strand shown.
T2 sequence: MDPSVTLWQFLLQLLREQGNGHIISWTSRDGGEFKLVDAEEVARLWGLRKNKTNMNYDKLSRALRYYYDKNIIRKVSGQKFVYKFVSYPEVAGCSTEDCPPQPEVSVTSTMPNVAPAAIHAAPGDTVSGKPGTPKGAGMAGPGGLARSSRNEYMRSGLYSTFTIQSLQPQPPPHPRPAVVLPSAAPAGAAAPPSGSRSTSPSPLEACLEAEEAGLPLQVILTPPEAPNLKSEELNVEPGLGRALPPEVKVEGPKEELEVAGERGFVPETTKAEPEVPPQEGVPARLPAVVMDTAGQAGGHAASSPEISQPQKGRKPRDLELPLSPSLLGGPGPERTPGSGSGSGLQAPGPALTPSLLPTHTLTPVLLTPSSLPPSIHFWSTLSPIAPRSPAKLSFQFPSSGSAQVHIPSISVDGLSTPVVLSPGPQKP
Procedure, shortened: as §1
For ATGATC, the binding signal was 1.17 fold enrichment (6-mer frequency, TF over GST control).
In the case of TGTTTG, the binding signal is reported as 1.31 fold enrichment (6-mer frequency, TF over GST control).
CCTCTC was tested, and the binding signal was 1.39 fold enrichment (6-mer frequency, TF over GST control).
With GCAAAT the binding signal was 1.04 fold enrichment (6-mer frequency, TF over GST control).
For TAAGGT, the binding signal was 1.08 fold enrichment (6-mer frequency, TF over GST control).
With CTACAA the binding signal was 1.13 fold enrichment (6-mer frequency, TF over GST control).
With CTTCTA the binding signal was 1.41 fold enrichment (6-mer frequency, TF over GST control).
With CTTTAA the binding signal was 1.27 fold enrichment (6-mer frequency, TF over GST control).
In the case of TACGCC, the binding signal is reported as 1.22 fold enrichment (6-mer frequency, TF over GST control).
In the case of AGTAAT, the binding signal is reported as 1.1 fold enrichment (6-mer frequency, TF over GST control).
